# In paper PMC4336329 (PLoS ONE, 2015):
# Hit rate of the full screen: of about 310,000 compounds, about 14,000 (4.5%) showed an effect of 50% or more. The effect is printed as a negative number. What follows is part of a selection rich in strong results, with near analogues and random picks from the rest.
# Molecular target: human ether-à-go-go-related gene (hERG) potassium channel (human, UniProt Q12809)
# Experiment: primary screen, population patch clamp on CHO cells stably expressing hERG; higher = less effect of the substance
# 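Further: peak tail current of the secondary pulse compared with the same well before compound.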
# human ether-à-go-go-related gene (hERG) potassium channel, sequence (Q12809 whole entry, looked up): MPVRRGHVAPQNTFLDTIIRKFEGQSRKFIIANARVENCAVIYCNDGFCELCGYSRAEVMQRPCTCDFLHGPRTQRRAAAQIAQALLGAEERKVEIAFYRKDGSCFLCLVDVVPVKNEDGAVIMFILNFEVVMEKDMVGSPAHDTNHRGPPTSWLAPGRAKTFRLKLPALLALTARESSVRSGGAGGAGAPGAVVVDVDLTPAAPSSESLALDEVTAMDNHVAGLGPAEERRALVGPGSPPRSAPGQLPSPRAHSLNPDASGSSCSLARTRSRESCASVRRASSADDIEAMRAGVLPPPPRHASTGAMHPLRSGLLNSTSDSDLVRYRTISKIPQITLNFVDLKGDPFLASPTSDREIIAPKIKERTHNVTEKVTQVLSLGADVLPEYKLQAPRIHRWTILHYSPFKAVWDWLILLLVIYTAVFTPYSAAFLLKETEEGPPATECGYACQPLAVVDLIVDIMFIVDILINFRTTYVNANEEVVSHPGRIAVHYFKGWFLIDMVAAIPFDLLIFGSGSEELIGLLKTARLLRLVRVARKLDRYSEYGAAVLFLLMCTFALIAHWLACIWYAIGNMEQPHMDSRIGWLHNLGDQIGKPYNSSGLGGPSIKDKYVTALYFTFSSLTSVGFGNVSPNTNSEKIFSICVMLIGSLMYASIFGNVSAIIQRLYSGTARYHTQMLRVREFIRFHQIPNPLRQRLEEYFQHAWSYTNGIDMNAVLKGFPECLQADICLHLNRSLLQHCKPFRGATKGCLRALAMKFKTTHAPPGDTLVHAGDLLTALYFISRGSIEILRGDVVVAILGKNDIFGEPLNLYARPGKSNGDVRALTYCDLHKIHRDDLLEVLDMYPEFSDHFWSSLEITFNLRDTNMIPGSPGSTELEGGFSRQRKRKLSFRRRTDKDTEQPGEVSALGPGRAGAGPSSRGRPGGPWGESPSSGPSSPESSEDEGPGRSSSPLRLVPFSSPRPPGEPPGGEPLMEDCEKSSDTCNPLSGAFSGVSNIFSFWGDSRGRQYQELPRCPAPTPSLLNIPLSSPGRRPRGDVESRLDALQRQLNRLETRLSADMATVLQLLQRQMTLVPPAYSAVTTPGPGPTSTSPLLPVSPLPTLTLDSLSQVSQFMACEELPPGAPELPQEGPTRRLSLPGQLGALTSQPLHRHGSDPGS
row,Structure (SMILES),"hERG current change (%, negative = inhibition) at 10uM"
1,CSc1ccc(-c2sc(Nc3ccccc3)n[n+]2-c2ccccc2)cc1.[Cl-],-46.2%
2,Cc1ccc(Cl)c(NC(=S)N(CCCN2CCOCC2)Cc2ccco2)c1,-35.3%
3,CCn1c(SCc2nc(-c3ccccc3)no2)nnc1-c1ccco1,-36.3%
4,CCOC(=O)c1cn(Cc2ccccc2)nc1-c1ccccc1,-8.37%
5,CC(=O)c1ccc(N2CCN(C(=O)C3CCN(S(=O)(=O)c4ccc5c(c4)CC(C)N5C(=O)C4CC4)CC3)CC2)cc1 (stereo not drawn),-8.83%
6,O=C(/C=C/c1cccc([N+](=O)[O-])c1)N1CCN(c2ccccn2)CC1,-41.2%
7,CNC(=S)NNC(=O)c1c(C)nc2cc(C)ccn12,7.15%
8,BrCC(Br)C1CCC(Br)C(Br)C1 (stereo not drawn),20.6%
9,CN(C)CCCN(Cc1ccccc1)C(=S)Nc1cccc(C(F)(F)F)c1,-52.6%
10,CCOC(=O)c1ccoc1CSCc1ccc(C(=O)OC)o1,5.24%
11,Cc1ccc(C(=O)NNC(=O)COc2ccc(Cl)cc2C)o1,-57.6%
12,O=C(Nc1ccc(NC(=O)c2cccs2)c(Cl)c1)c1ccco1,-39.4%
13,CN(C)N1C(N)=C(C#N)C(c2cccc(Cl)c2)C2=C1CCCC2=O (stereo not drawn),-26.2%
14,Cc1sc(NC(=O)c2ccco2)c(C(c2ccncc2)N2CCOCC2)c1C (stereo not drawn),-37.1%
15,Cc1nc2nc(-c3ccc(Cl)cc3)nn2c(C)c1Cl,8.82%
16,O=C(CN1CCN(S(=O)(=O)c2ccc(F)cc2)CC1)Nc1cc(C(F)(F)F)ccc1Cl,-4.15%
17,O=C(N/N=C/c1ccc([N+](=O)[O-])cc1)C(=O)N1CCCC1,13.5%
18,COc1ccc(C[C@H]2CN3C(=NC[C@@H]3C(C)C)N2CCNC(=O)c2ccc(C)c(Br)c2)cc1,-79%
19,Cl.N=c1sccn1CC(=O)NCCc1ccc(Cl)cc1,-26.3%
20,CCN1CCN(C(CNS(=O)(=O)c2ccc(C)cc2)c2cccnc2)CC1 (stereo not drawn),-35.9%
21,Cn1ccnc1/C(=N\NC(=O)c1ccc(O)cc1)c1cccc([N+](=O)[O-])c1,-22.7%
22,O=C(NCCN1CCOCC1)c1cccc(Br)c1,-3.21%

row,Structure (SMILES),"hERG current change (%, negative = inhibition) at 10uM"
1,COc1ccccc1NC(=O)N1CCN(c2cc(-c3ccccc3)nc3ncnn23)CC1,-68.3%
2,CCOC(=O)c1c(NC(=S)Nc2ccc(Cl)cc2)sc2c1CCN(C)C2,-74.2%
3,Cc1cccc(C(=O)NCCN2CCN(c3ccccc3)CC2)c1.Cl,-37.1%
4,COc1cc(CNCCN2CCOCC2)ccc1OCC(=O)NC(C)(C)C.Cl,6.17%
5,Cl.N=c1ccn(Cc2cccc(Cl)c2)cc1,2.03%
6,COc1ccc(C(CC(=O)Nc2cc(OC)cc(OC)c2)n2cccc2)cc1 (stereo not drawn),2.58%
7,Cc1ccc(N(CC(=O)NCCc2ccccc2)C(=O)c2csnn2)cc1,-15.4%
8,Cc1cc(C)cc(NC(=S)NCc2ccc3c(c2)OCO3)c1,-8.9%
9,Cc1cc(-c2n[nH]c(=S)n2/N=C/c2ccco2)n[nH]1,7.99%
10,O=C(c1ccccc1)c1coc2ccc(O)c(Cl)c12,-10.9%
11,CN(C)S(=O)(=O)c1ccc(C(=O)Nc2ccccc2OC(F)(F)C(F)F)cc1,-16.6%
12,CCN(CC)CCNC(=S)Nc1ccc(Cl)cc1,-21.7%
13,COc1ccc(-c2[nH]ncc2CN2CCC(OCc3ccccn3)CC2)c(F)c1,-31.1%
14,COc1ccc(OC)c(CNc2ncc(-c3cccc([N+](=O)[O-])c3)n2C)c1.O=C(O)C(=O)O,-54.8%
15,Cc1nn(-c2ccccc2)c(N)c1Sc1ccccc1[N+](=O)[O-],-26.7%
16,COC(=O)c1ccc(C2NC(=O)c3c(sc(C)c3C)N2)cc1 (stereo not drawn),10.7%
17,Cn1c(N)c(C(=O)CNC2CCCCC2)c(=O)n(C)c1=O,5.61%
18,Nc1nc(SC2c3cccc4cccc(c34)C2NS(=O)(=O)c2ccccc2)n[nH]1 (stereo not drawn),5.88%
19,CCOc1ccccc1N(CC(=O)NC1CCCCC1)S(=O)(=O)c1ccc(C)cc1,-7.2%
20,CCN(CC)c1ccc(CNc2nnnn2C)cc1,19.3%
21,Cc1cc(Oc2ccc(=O)n(C)n2)nc(SCc2ccccc2)n1,25.7%
22,Cc1ccc(-n2nc3c(=O)n(CC(=O)NCCC4=CCCCC4)nc(C)c3c2C)cc1,2.08%

row,Structure (SMILES),"hERG current change (%, negative = inhibition) at 10uM"
1,Cc1ccc(CN2CCN(Cc3cn[nH]c3C3CCCCC3)CC2CCO)cc1 (stereo not drawn),-62.9%
2,CN1CCC(OC(=O)COc2ccccc2)CC1.Cl,15.1%
3,CCOCCCNC(=S)Nc1ccc2nc(N3CCN(CC)CC3)cc(C)c2c1,4.36%
4,CC(=O)c1cc(C#N)c(Oc2ccc(F)cc2)nc1C,13.7%
5,Cc1ccccc1NC(=O)Cc1nc(COC(=O)c2ccc(Cl)nc2)cs1,2.75%
6,COc1ccc([N+](=O)[O-])cc1N(CC(O)CN(CC(C)C)CC(C)C)S(=O)(=O)c1ccccc1 (stereo not drawn),-1.91%
7,C=CCNC(=O)CN1CCC(O)(c2ccc(F)cc2)CC1,-5.8%
8,CCN1CCN(CC2COc3ccccc3O2)CC1.Cl (stereo not drawn),-4.7%
9,O=C(Nc1nc2ccc(Cl)cc2s1)C1CC1,28.7%
10,COc1cccc(N2CCN(C(=O)c3ccc(CS(=O)Cc4ccc(Cl)cc4)o3)CC2)c1 (stereo not drawn),-41.8%
11,Clc1ccc2c(N3CCNCC3)ccnc2c1,-41.9%
12,COc1cccc(NC(=O)CCC2CCN(C(=O)c3cccc(NC(C)=O)c3)CC2)c1,-28.4%
13,Cc1cccc(NC(=O)c2ccc(-c3ccccc3[N+](=O)[O-])o2)c1,-55.2%
14,COc1cc(CC2(CCc3ccncc3)C(=O)N(C)C(=O)N(C)C2=O)cc(OC)c1OC,-8.33%
15,CCN(CC)S(=O)(=O)c1ccc(N2CCOCC2)c(NC(=O)CNCCc2ccccc2)c1.O=C(O)C(=O)O,-63.8%
16,O=C(c1ccco1)N1CCCC(c2nc3c(nnn3Cc3cccc(Cl)c3)c(=O)[nH]2)C1 (stereo not drawn),-54.5%
17,COc1cccc(C(=O)N(CN2CCCC2=O)c2cccc(Cl)c2)c1,-25.4%
18,CC(OC(=O)c1ccccc1C(=O)N(C)c1ccccc1)C(=O)Nc1ccccc1[N+](=O)[O-] (stereo not drawn),-45.5%
19,C#CCNc1ccncc1S(=O)(=O)NC(=O)NC(C)C.O=[N+]([O-])O,-1.14%
20,CC(=O)Nc1ccc(NC(=O)C(C)OC(=O)CCCc2c[nH]c3ccccc23)cc1 (stereo not drawn),7.68%
21,CC(C)(C)c1cc(C(=S)N2CCN(CCO)CC2)cc(C(C)(C)C)c1O,-26.6%
22,CN1CCN(c2ccc(NC(=O)c3ccc([N+](=O)[O-])o3)cc2Cl)CC1,-57.3%

row,Structure (SMILES),"hERG current change (%, negative = inhibition) at 10uM"
1,O=C1[C@@H]2CSCN2C(=O)CN1CCc1cccc(F)c1,-20.9%
2,CCC(=O)c1ccc(OCC(O)CN2CCN(S(=O)(=O)N3CCCCC3)CC2)cc1 (stereo not drawn),-55.1%
3,CN1CCN(C(=O)/C=C/c2ccc(Cl)cc2)CC1,-44.8%
4,C=CCO/N=C/C1C(=O)CC(C)(C)CC1=O,10.9%
5,O=C(NCCN1CCOCC1)c1sc2cc(Cl)ccc2c1Cl,-10.3%
6,CCCCC(=O)N1CCN(c2nc3ccc(OCC)cc3s2)CC1,-35.5%
7,CCOC(=O)C1(Cc2ccccc2)CCCN(C(=O)c2cn[nH]c2)C1 (stereo not drawn),13.4%
8,CCOC(=O)c1c(-c2ccc(OC)cc2)csc1NC(=O)CCN1CCOCC1,-53.2%
9,CCc1ccc(NC(=O)COC(=O)CCCC2=NS(=O)(=O)c3ccccc3N2)cc1,-1.3%
10,CC(=O)C(=Nc1ccccc1Cl)NNc1ccc(Cl)cc1,17.3%
11,O=C(Nc1ccccc1)N1CCCN(Cc2ccccc2F)C1,-8.48%
12,CCOC(=O)c1nc2cc3n(c(CC(C)C)c-2c1C)CC(C)=C3C.Cl,-74%
13,COC(=O)CSc1nc2cc(C)cc(C)c2cc1C#N,14.5%
14,Cc1cc(C(=O)OCC(=O)c2ccc(Cl)c([N+](=O)[O-])c2)c2cccc(C)c2n1,6.36%
15,COc1cc(CNCCN2CCOCC2)ccc1OCc1ccc(Cl)cc1Cl.Cl,-69.7%
16,CCOCCCNC(=O)CN1C(=O)/C(=C/c2ccccc2C)Sc2ccccc21,-8.45%
17,CC(=O)Nc1ccc(NC(=O)c2ccc(N(Cc3ccccc3C)S(C)(=O)=O)cc2)cc1,-7.68%
18,O=C(NCCCN1CCOCC1)c1ccccc1NS(=O)(=O)c1ccc(Br)cc1,-56.1%
19,CC1Cc2ccccc2N1c1ncnc2nc[nH]c12 (stereo not drawn),-6.58%
20,S=c1nccc(-c2ccc(Cl)cc2)[nH]1,15.4%
21,NC(=O)c1c(NC(=O)c2ccccc2Cl)sc2c1CCC2,15.1%
